This passage reports INHIBITION results from ChEMBL document CHEMBL4513216, “Probing the Open Global Health Chemical Diversity Library for Multistage-Active Starting Points for Next-Generation Antimalarials” (ACS Infect Dis, 2020).

Out of some 69,000 compounds screened, about 8,600 (12%) showed an effect of 50% or more. Shown is part of a subset that was picked to be rich in strong results.

The test system of the experiment is Plasmodium berghei. The experiment in a line: Screen against P. berghei liver stage (PbLuc), transformed with Luciferase, at 10uM. Conditions: tested at 10 uM. Type of experiment: functional, HepG2.
Consider `Cc1ccccc1OCCN(C)C(=O)NC(C)c1nncn1C` (stereo unspecified), for which the INHIBITION stood at 35.9%.

As for `O=C(NCc1nn(-c2ccccc2)c2c1CCC2)C1CC1`, the INHIBITION is on record as 59.55%.

In the case of `CN(C)C(=O)c1cc(-c2cnc(N)nc2)nc2cc(F)ccc12`, the INHIBITION was 60.2%.

With `Cc1nc(C2CCCN(C(=O)c3ccncc3)C2)c2sccn12` (stereo unspecified), the INHIBITION worked out at 35.2%.

Consider `CCN(CC)S(=O)(=O)c1ccc(CNC(=O)N2CCCCCC2)cc1`, for which the INHIBITION was 54.3%.

Regarding `Cn1cc(CN2CCCC3(CCCN3S(C)(=O)=O)C2)cn1` (stereo unspecified), the INHIBITION was -3.41%.

Regarding `Cc1ccc(C(=O)N2CCc3ccc(=O)n(CCN(C)C)c3CC2)o1`, the INHIBITION was -17.2%.

Consider `Cn1ccnc1CN1CCC2(CC(=O)N(c3ccsc3)C2)C1` (stereo unspecified), for which the INHIBITION is reported as 53.2%.

In the case of `COCCN1CCCC2(CCN(c3ncnc(C)c3C)C2)C1=O` (stereo unspecified), the INHIBITION was found to be 69.6%.

Take `Cn1cccc1C(=O)N1CCC2(CC1)COC(COc1ccccn1)C2` (stereo unspecified): the INHIBITION is recorded as -8.19%.

Take `Cc1nc2n(n1)CC(NCc1csc(-c3ccsc3)n1)CC2` (stereo unspecified): the INHIBITION came to 22.55%.

Turning to `CNC(=O)c1ccnc(CC2COc3c(cccc3OC)C2)c1` (stereo unspecified), the INHIBITION is -9.54%.

For the compound `O=C(NCCn1ccnc1-c1cc2n(n1)CCNC2)c1ccncc1`, the INHIBITION is 62.4%.

In the case of `O=C(NCc1ccccc1)N1CCn2c(Cn3cccn3)cnc2C1`, the INHIBITION is 39.2%.

As to `Cc1ccccc1CN(C)C(=O)CN1CCCC(Cn2cncn2)C1` (stereo unspecified), the INHIBITION stood at -51.5%.

Regarding `Cc1ccc(N2CCC3(CCN(Cc4csc(C)n4)C3=O)C2)nn1` (stereo unspecified), the INHIBITION came to 47.5%.

Consider `CC(C)CCC(=O)NC(C)c1nnc2n1CCCCC2` (stereo unspecified), for which the INHIBITION was 53.8%.

In the case of `CN1C(=O)C[C@@H]2[C@@H]1CCN2S(=O)(=O)Cc1ccccc1`, the INHIBITION is given as 26.8%.

In the case of `O=C(c1ccc(=O)[nH]c1)N1CCC(Oc2cccc(C(F)(F)F)c2)CC1`, the INHIBITION is 50.1%.

For `Cc1ccccc1C(=O)NCc1ccc(N2CCNC(=O)C2)cc1`, the INHIBITION was 15.1%.

Take `CC(C)=CCCC(C)CN1CCC(n2cc(C(C)(C)O)nn2)CC1` (stereo unspecified): the INHIBITION is recorded as -94.3%.

With `Cc1ccc(N2CCC3(CC2)COCCN(c2nccs2)C3)nn1`, the INHIBITION is 6.72%.

For the compound `COCc1nc(CN2CCOC(CN(C)c3cccnn3)C2)cs1` (stereo unspecified), the INHIBITION is on record as -8.11%.

For `Cc1cc(C)c2c(N3CCCN(C(=O)C4CCC4)CC3)ncnc2n1`, the INHIBITION is recorded as 30.9%.

With `Cc1ccccc1CCC1CCCN(Cc2nnc(-c3ccco3)o2)C1` (stereo unspecified), the INHIBITION turned out to be 35.6%.

Turning to `CCOCCNS(=O)(=O)c1cc(C)c2nc(O)cc(C)c2c1`, the INHIBITION is 16.3%.

On to `O=C(Nc1cccnc1N1CCSCC1)c1ccc2c(c1)CCO2`, for which the INHIBITION worked out at 39.6%.

Take `C=C(C)COc1ccccc1CN1CCC(NC(C)=O)CC1`: the INHIBITION is listed as 19.4%.

Consider `c1ncn(CC2CCCCN2Cc2csc(-c3ccsc3)n2)n1` (stereo unspecified), for which the INHIBITION is reported as -58.7%.

As to `CNC(=O)COC1COC2(CCN(Cc3cccnc3OC)CC2)C1` (stereo unspecified), the INHIBITION was 40.5%.

Regarding `C/N=C1\c2cc3cc(OC)ccc3n2CCN1Cc1ccccc1`, the INHIBITION is given as 83%.

For the compound `COc1ccccc1CN(C)c1nc2c(cnn2C)c(=O)[nH]1`, the INHIBITION is 27.9%.

Take `COc1ccccc1CN1CCCC2(Cc3ccccc3CNC2=O)C1` (stereo unspecified): the INHIBITION is reported as 11%.

Consider `O=C(c1ccc(F)cc1)N1CCC2(CCN(Cc3ccccn3)C2=O)C1` (stereo unspecified), for which the INHIBITION worked out at 2.79%.

`Cc1cnn(C2CN(CC(=O)NCCc3ccsc3)C2)c1`: the INHIBITION stood at 22.3%.

Take `CC1CCc2nc(NS(=O)(=O)c3cnn(C)c3)sc2C1` (stereo unspecified): the INHIBITION is reported as 33.4%.

In the case of `CCS(=O)(=O)CC(=O)NC(C)c1ccc(OCCC(C)C)cc1` (stereo unspecified), the INHIBITION was 15.4%.

Take `CCc1nc(N)nc(NCCC(=O)NC2CCCCC2)c1C`: the INHIBITION was 41.5%.

As to `CCN(CC)CCCNc1nccc(-c2cn(C)nc2C)n1`, the INHIBITION is 43.9%.

Take `Cc1nc2cc(=O)[nH]n2c(C)c1CC(=O)Nc1cnn(C(C)(C)C)c1`: the INHIBITION is listed as 49.6%.

Regarding `CCN(Cc1ccccc1)C(=O)CN1CCCCC1Cn1cncn1` (stereo unspecified), the INHIBITION is 38.5%.
